Source: PubChem BioAssay
HT1080 IDH1KD tx = kills HT-1080 cells with IDH1 knockdown; HT-1080 IDH1 knockdown viability, ATP luminescence, 48 h; Potency, µM (titrated, usually from 46.1 µM), for the others: at the top dose activity, negative = toxicity, most hits filed as cytotoxic; 2% of 360,000 active;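 note: 0% = DMSO wells and -100% = cell-free medium wells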
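After a 2 h attachment period, IDH1KD HT-1080 cells took pin-transferred compound for 48 h at 37 °C; ATP-based luminescence after 10 min room-temperature reagent incubation reported viability.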
KB-V1 cytotox = KB-V1 MDR subline cytotoxicity; Potency, µM (top dose mostly 46.1 µM), most hits filed as cytotoxic; 3.4% of 400,000 active; AID 1347076; KB-V1 MDR cells viability, CellTiter-Glo, 72 h; note: % is set by controls: 0 for no effect and ±100 for the full control effect; nearly all actives have a fitted effect of over 60% in size
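Cytotoxicity via CellTiter-Glo luminescence after 72 h compound exposure at 37 degrees C. Cells: drug-selected KB-V1 line, DMEM phenol-red free plus 10% FBS. Compounds tested at multiple concentrations; normalized data fitted to concentration-effect curves.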
HT1080NT lethal = kills 2HG-producing HT-1080-NT fibrosarcoma cells; HT-1080-NT fibrosarcoma viability, CellTiter-Glo ATP luminescence, 48 h; 1.6% of 360,000 active; AID 686970; Potency, µM (highest dose often 46.1 µM), for inactives: top-dose activity, negative = less viability, usual class: cytotoxic;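 note: NT is the 2HG producing partner of a matched IDH1 knockdown line; 0% = DMSO-treated cells and -100% = media-only wells without cells; nearly all actives have a fitted effect of over 55% in size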
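A 48-hour cytotoxicity screen used HT-1080-NT cells plated 2 hours before compound delivery. ATP-based CellTiter-Glo luminescence measured viability, normalized to DMSO and no-cell controls.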
KB-3-1 cytotox = KB-3-1 parental cell cytotoxicity | 1.4% of 400,000 active | KB-3-1 viability, CellTiter-Glo ATP luminescence, 72 h | Potency, µM (titrated, usually from 46.1 µM), hits mostly cytotoxic; note: % is set by controls: 0 for no effect and ±100 for the full control effect; nearly all actives have a fitted effect of over 60% in size
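Cytotoxicity measured as CellTiter-Glo luminescence after 72 h at 37 C. Compound titrations were pinned onto drug-naive KB-3-1 parental adenocarcinoma cells grown in DMEM with 10% FBS, and normalized data fitted to concentration-response curves.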
SW480 rereplic = inducers of DNA re-replication in SW480 colon cancer cells; SW480 DNA re-replication, Hoechst DNA content imaging, 48 h; Potency, µM (doses to about 46.1 µM), without a hit: at the highest dose re-replication activation, usual class: activators; 1.8% of 340,000 active; AID 624297; note: % of control where 0% means no effect; nearly all actives have a fitted effect of over 55% in size
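Per well, 250 cells were exposed to pinned compound for 48 hr. Nuclear DNA was visualised with Hoechst (40 min, 37 C) and total object intensity recorded by fluorescence scanning.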
MCF10A rereplic = induces DNA re-replication in MCF 10a normal breast cells | MCF 10A DNA re-replication, Hoechst nuclear intensity, 48 h | 2.9% of 350,000 active | Potency, µM (highest dose often 46.1 µM), for inactives: at the highest dose activity, positive = re-replication, hits mostly activators; note: % of control where 0% means no effect; nearly all actives have a fitted effect of over 50% in size
* hit, by the source's call; i = inactive; ? = inconclusive; · = no result given; ! = not confirmed by another sample; [ ] = remark or other dose. Sampled rows, rich in hits. Any-hit rate of the full collection: about 7.9%. Calls come from the whole dose curve; as a rule, active = well fitted curve in the direction sought with a large enough effect; inconclusive = small, poorly fitted or top-dose-only effect, or another doubt; inactive = no such curve, though single readings can be large; an effect the other way counts as inactive or inconclusive. Potency is the fitted concentration of half-maximal effect.

SMILES	HT1080 IDH1KD tx	KB-V1 cytotox	HT1080NT lethal	KB-3-1 cytotox	SW480 rereplic	MCF10A rereplic
OC(Cc1ccc2ccccc2n1)c1ccccc1 (centres undefined)	·	i	·	?	·	·
Cc1cccc(Cn2c(=O)n(CCCC(=O)NCc3ccccc3Cl)c(=O)c3ccccc32)c1	·	i	·	?	·	·
COc1ccccc1NC(=O)C(=O)NCC1CCCN1S(=O)(=O)c1cccs1 (centres undefined)	8.8%	4.61µM*	11.7%	i	-1.9%	12.5%
CCc1ccc2[nH]c(=O)c(CN(Cc3ccccc3OC)Cc3nnnn3Cc3ccco3)cc2c1	?	?	?	20.6µM*	?	?
CCCn1cc(NC(=O)C2CC(c3cccc(Br)c3)=NO2)cn1 (centres undefined)	-2.5%[9.24 µM]	i	?	i	16.4µM*	23.1µM*
CC(C)(C)C1CCc2onc(C(=O)Nc3sc4c(c3C#N)CCCC4)c2C1 (centres undefined)	·	i	·	i	·	·
COc1ccc(-c2cc(C(F)(F)F)n3nc(C(=O)Nc4cc(Cl)cc(Cl)c4)cc3n2)cc1	·	i	·	i	·	·
CC1CC(C)CN(C(=O)C(NS(=O)(=O)c2ccc(Br)s2)c2ccccc2)C1 (centres undefined)	?	i	-25.8%	i	-96.9%	16.4µM*
Cc1ccc(C)c(S(=O)(=O)N2CCN(C(=O)c3cc(-c4cccs4)nn3-c3ccccc3)CC2)c1	-8.4%	6.51µM*	-5.3%	?	-0.5%	?
C=CC(=O)N1CCC[C@@H](n2nc(-c3ccc(Oc4ccccc4)cc3)c3c(N)ncnc32)C1	·	22.4µM*	·	?	·	·
CCOc1ccccc1N1CC(c2nc3ccccc3n2CCCOc2ccc(OC)cc2)CC1=O (centres undefined)	·	?	·	i	·	·
O=C(CN1c2cccc3cccc(c23)S1(=O)=O)NCCc1ccccc1	0.6%	20.6µM*	-1.2%	i	4.5%	11.3%
CCN1CCCC1CNC(=O)c1cc2c(-c3ccc(Cl)cc3)nn(C)c2s1 (centres undefined)	20.6µM*	?	25.9µM*	?	20.6µM*	?
COc1cc(C2NC(=O)NC(C)=C2C(=O)OCc2ccc(C)cc2)cc(OC)c1O (centres undefined)	-15.3%	i	-0.8%	i	15.7%	7.31µM*
CSC(=NS(=O)(=O)c1ccccc1)NNC(=O)c1c(-c2c(Cl)cccc2Cl)noc1C	3.3%	i	3.6%	i	·	·
CCCCn1c(N)c(N(CC(C)C)C(=O)c2cc(-c3ccncc3)nc3ccccc23)c(=O)[nH]c1=O	2.9%	i	4.3%	i	-11.1%	?
COC(=O)[C@@]12C[C@@H](CC(=O)NCC3CCCCC3)C(=O)N(Cc3ccccc3)C1=CCC(C)(C)C2	-11.7%	?	-27.0%	i	·	·
CCOC(=O)N1CCN(S(=O)(=O)N2CCCC(C(=O)NCCc3ccc(C)cc3)C2)CC1 (centres undefined)	10.2%	i	8.1%	i	-1.8%	-10.7%
CNC(=O)C(C)c1ncc(C(F)(F)F)cc1Cl (centres undefined)	-9.2%	i	10.2%	i	-0.6%	-0.1%
CCOc1ccc(C(=O)c2ccc(OCC)c(N)c2)cc1N	-18.5%	i	-0.8%	?	?	18.4µM*
COc1ccc2cc(CN(Cc3ccco3)Cc3nnnn3C3CCCCC3)c(=O)[nH]c2c1	?	?	?	i	?	34.7%
COc1cccc(NC(=S)N2CCC(C(=O)c3ccc(F)cc3)CC2)c1	-0.3%	i	-2.3%	i	-1.3%	?
Cc1cc(NC(=O)CSCC(=O)Nc2cccc(S(=O)(=O)N3CCCCCC3)c2)no1	1.4%	i	-4.4%	i	-1.4%	-3.0%
O=Cc1ccccc1OCc1ccc2c(c1)OCO2	?	i	?	?	18.4µM*	?
O=C(N/N=C/c1cc(Cl)ccc1O)c1ccccc1Br	9.2µM*	?	?	?	6.51µM*	12.1%
SMILES	HT1080 IDH1KD tx	KB-V1 cytotox	HT1080NT lethal	KB-3-1 cytotox	SW480 rereplic	MCF10A rereplic
CC(=O)N[C@@H](C)c1nc2ccccc2n1CCCN1CCN(c2nc(-c3ccc(C)cc3)cs2)CC1	-12.1%	?	-16.8%	?	7.2%	14.6%
Cc1ccc(C)c(N2CCN(C(=O)CCCOc3cc(=O)n(C)c4ccccc34)CC2)c1	?	8.2µM*	-51.1%	?	?	?
CSc1nc2cc(Oc3cccc(Cl)c3Cl)c(Cl)cc2[nH]1	?	i	9.2µM*	i	10.2%	9.2µM*
CCOC(=O)c1cccc(NS(=O)(=O)c2cc(Br)cc3c2N(C(=O)C2CC2)CC3)c1	·	i	·	20.6µM*	·	·
Cc1cccc(C)c1NC(=O)CN(C)CC(=O)Nc1ccc(F)c(Cl)c1	-16.7%	14.6µM*	-1.8%	i	-1.6%	-1.0%
COc1ccc(N2CCN(c3oc(-c4ccc(OC)c(OC)c4)nc3C#N)CC2)cc1	2.5%	i	7.5%	i	0.1%	-35.2%
Cc1ccccc1-c1nc2c(=O)n(C)c(=O)nc-2n(C)n1	·	?	·	2.06µM*	·	·
O=C(COC(=O)c1ccccn1)Nc1ccc2c(c1)OCCO2	1.8%	i	6.5%	i	-6.5%	2.1%
O=C(Cc1ccccc1F)Nc1nc(-c2ccc(F)c(F)c2)cs1	?	?	?	?	?	16.4µM*
O=C(COC(=O)C1C2CC3OC(=O)C1C3C2)Nc1ccc(F)cc1 (centres undefined)	15.2%	i	14.3%	i	-10.5%	1.4%
Cc1ccc(S(=O)(=O)Nc2ncnc3sc(C)c(C)c23)cc1	4.9%	3.66µM*	-1.7%	?	-3.9%	?
NC(=O)c1ccc(N2CCN(S(=O)(=O)c3ccccc3)CC2)c([N+](=O)[O-])c1	-24.5%	9.2µM*	-18.3%	18.4µM*	-4.4%	35.0%
CCCCCCCCCCOC(=O)Cn1c(COc2ccccc2)[n+](C)c2ccccc21	-6.1%	i	-24.1%	i	-2.1%	?
COc1ccc(N2CCN(CC(=O)c3ccc(Cl)cc3)CC2)cc1	0.3%	?	-0.2%	i	-2.3%	18.4µM*
O=C(CCc1ccccc1)Nc1cccc([S+](=O)([O-])Nc2ccccc2F)c1	·	i	·	i	·	·
CCOc1ccc(CCNC(=O)c2ccc(C)c(S(=O)(=O)N3CCOCC3)c2)cc1OCC	-3.4%	20.6µM*	-2.0%	?	-5.2%	0.0%
O=C1CCc2cc(S(=O)(=O)Nc3ccc4ncccc4c3)ccc2N1	·	i	·	i	·	·
COc1nc(-c2ccccc2)ccc1-c1noc(-c2cccnc2)n1	-1.3%	i	8.7%[9.24 µM]	i	-1.7%	-1.6%
CN(CC1CCCN(CCc2ccc(Cl)cc2)C1)C(=O)CC(F)(F)F (centres undefined)	-2.7%	i	-1.1%	i	5.8µM*	16.6%
CC(C)c1ccc(/C=C/C(=O)NC(=S)NN2CCOCC2)cc1	-4.6%	i	-8.6%	i	?	2.7%
CCSc1ccc2c(c1)N(CCCN1CCN(C)CC1)c1ccccc1S2	?	i	18.4µM*	i	-10.1%	?
